# Compounds with a hit are over-represented: about 21% of the library has one in this group of screens.
# TDP1 cell CPT: DT40-hTDP1 cell growth loss with CPT; AID 686979; Potency, µM (titrated, usually from 46.2 µM), for inactives: at the top dose activity change, negative = growth inhibition, actives largely listed as inhibitors; 12% of 420,000 active; chicken DT40 Tdp1-/-;hTDP1 cells + 20 nM CPT, ATP luminescence, 48 h; further: potency means the concentration at half of the fitted maximal effect; nearly all actives have a fitted effect of over 55% in size
#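 Cell growth measured by CellTiter-Glo luminescence after a minimum 48 h, 37 C compound exposure with 20 nM CPT in Tdp1-knockout DT40 cells stably expressing hTDP1, seeded 400/well; qHTS titration format.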
# VP16 counter: Gal4-VP16 reporter inhibition counter-screen; 3.5% of 310,000 active; AID 2546; Potency, µM (titrated, usually from 53.6 µM), without a hit: at the highest dose activity, negative = inhibition, usual class: inhibitors; Drosophila S2 Gal4-VP16 UAS-luciferase, luminescence, 20 h;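 further: Gal4-VP16 expression switched on by copper sulfate through the metallothionein promoter; potency means the concentration at half of the fitted maximal effect; nearly all actives have a fitted effect of over 50% in size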
# IL-1B inflam inh: blocks inflammasome-driven IL-1 beta release. activity change, % at 57.5 µM. THP-1 LPS/ATP IL-1B secretion, AlphaLISA, 16 h; hits give low values. 4.7% of 360,000 active; in the data active means activity change below about -50%; inconclusive means mostly about -30% to -49%
#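 Secreted IL-1B measured by AlphaLISA bead assay after 16 h compound exposure of THP-1 cells; compounds (final up to 57.5 uM) added 1 h before LPS (250 ng/mL) and ATP (1.25 mM) stimulation; lower signal means less secretion.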
# ELG1 DNA repair: blocks ELG1-dependent DNA repair in HEK293T cells. Potency, µM (highest dose often 46.1 µM), without a hit: at the highest dose activity change, negative = inhibition, most hits filed as inhibitors. AID 504467. 2.3% of 330,000 active. HEK293T ELG1-luciferase reporter, luminescence, 16 h; DNA damage induced by 5-fluorouridine; further: potency means the concentration at half of the fitted maximal effect; nearly all actives have a fitted effect of over 55% in size
#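 DMSO vehicle served as the neutral condition. Each well held 2,000 cells given 5-fluorouridine plus compound; after 16 hr at 37 °C/5% CO2, ONE-Glo was added and luciferase measured 30 min later.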
# DT40 TDP1 no CPT: qHTS for Inhibitors of human tyrosyl-DNA phosphodiesterase 1 (TDP1): qHTS in cells in absence of CPT; DT40 Tdp1-/- hTDP1 cells, no CPT, ATP luminescence, 48 h; AID 686978, 2013; Potency, µM (doses to about 46.2 µM), for the others: at the highest dose activity change, negative = growth inhibition, actives largely listed as inhibitors; 15% of 420,000 active; further: potency means the concentration at half of the fitted maximal effect; nearly all actives have a fitted effect of over 55% in size
#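 Chicken DT40 Tdp1-/- cells complemented with human TDP1, screened without camptothecin (DMSO vehicle only), 400 cells/well. Compounds pin-transferred, cells incubated at 37 °C for at least 48 hr. Growth read as ATP-dependent luminescence (CellTiter-Glo, 30 min at RT).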
# RORg inh: blocks mouse ROR gamma transcriptional activity; P51450; Drosophila S2 Gal4-RORgamma UAS-luciferase reporter, 20 h; AID 2551; Potency, µM (highest dose often 53.6 µM), for the others: at the highest dose activity change, negative = inhibition, hits mostly inhibitors; 5.4% of 310,000 active; further: potency means the concentration at half of the fitted maximal effect; nearly all actives have a fitted effect of over 60% in size
# Target sequence (P51450 whole entry, looked up, the tested form may be a part): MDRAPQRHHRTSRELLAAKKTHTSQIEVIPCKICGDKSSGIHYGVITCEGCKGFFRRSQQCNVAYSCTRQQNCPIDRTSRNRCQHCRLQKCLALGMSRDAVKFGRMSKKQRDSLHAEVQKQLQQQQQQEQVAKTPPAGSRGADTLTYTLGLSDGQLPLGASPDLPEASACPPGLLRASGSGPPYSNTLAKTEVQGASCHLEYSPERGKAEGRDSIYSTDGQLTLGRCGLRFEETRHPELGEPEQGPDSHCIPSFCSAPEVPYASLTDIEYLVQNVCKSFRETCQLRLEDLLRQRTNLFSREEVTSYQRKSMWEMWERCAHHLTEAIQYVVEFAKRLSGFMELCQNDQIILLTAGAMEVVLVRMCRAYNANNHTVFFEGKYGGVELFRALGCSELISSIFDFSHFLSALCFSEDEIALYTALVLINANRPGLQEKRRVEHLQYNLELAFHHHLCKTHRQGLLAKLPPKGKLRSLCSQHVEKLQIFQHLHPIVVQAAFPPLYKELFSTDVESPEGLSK
#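 Luciferase reporter read in Schneider cells carrying Gal4-RORγ (mouse) and UAS-Photinus luciferase; cells given compound 1 h before 700 uM copper sulfate induction, then incubated 20 h at ambient temperature.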
# Starred values were filed as active, the others as inactive; ? = inconclusive; . = not tested or not shown; [ ] = dose if it differs, or a comment. Unless noted, the call rests on the fitted dose curve; in most records, active means well fitted curve in the direction sought with a large enough effect; inconclusive means small, poorly fitted or top-dose-only effect, or another doubt; inactive means no such curve, though single readings can be large; an effect the other way counts as inactive or inconclusive. On the % scale 0 is the no-effect control and ±100 the full control effect.
SMILES,TDP1 cell CPT,VP16 counter,IL-1B inflam inh,ELG1 DNA repair,DT40 TDP1 no CPT,RORg inh
COC(=O)c1c(C)oc2ccc(N(C(=O)c3ccncc3)S(=O)(=O)c3ccccc3)cc12,?,?,0,-11%,23µM*,-27%
COCCNC(=O)C1(C)CCN(C(=O)c2ccc3c(c2)C(C)(C)CCC3(C)C)C1 (stereo unspecified),?,.,28,.,26µM*,.
CCOc1ccccc1C(=O)N1CC(=O)Nc2ccc(Cl)cc2C1c1ccccc1 (stereo unspecified),21µM*,.,.,.,?,.
CCCCn1c(SCC(=O)c2ccc3c(c2)NC(=O)CO3)nc2cc(S(N)(=O)=O)ccc21,?,-1%,-30,16µM*,?,-3%
Oc1ccc(C=NNC(=S)Nc2ccc(F)cc2)c(O)c1,-104%,.,145,.,?,.
CCc1ccc(-c2cc(C(=O)N/N=C/c3ccccn3)[nH]n2)cc1,?,?,67,19%,?,13µM*
O=C1CCCc2ccccc2N1Cc1cccc(F)c1,15µM*,4%[10 µM],25,27%,12µM*,30%
Cc1ccc(S(=O)(=O)CC(=O)N(CCCN(C)C)c2nc3ccc(C)cc3s2)cc1,3%,.,-55*,?,-4%,.
CCCCn1nnnc1C1(C)CCC(=O)N1Cc1cccc(F)c1 (stereo unspecified),-2%,.,31,.,-3%,.
COc1ccc(-n2cc(CN3CCC(OC)CC3)c(-c3cccc(F)c3)n2)cc1,-1%,-11%,-25,-11%,1%,1%
NC(=O)C1(Nc2ccc(C(=O)O)cc2)CCCC1,3%,.,2,.,-3%,.
CCOC(=O)c1nnc2c(-c3ccc(Cl)cc3)c(C)nn2c1N,16%,.,.,.,-7%,.
O=C(Nc1ccccc1)N1CC[C@@]2(CCCN(C(=O)c3cccc(F)c3)C2)C1,6%,0%,.,.,-2%,-24%
CCOCC(=O)Nc1cc(S(=O)(=O)N2CCOCC2)ccc1N1CCCCC1,15µM*,-19%,8,-17%,16µM*,9%
OC(CNCCc1ccccc1)COc1ccc(OCC(O)CNCCc2ccccc2)cc1 (stereo unspecified),-92%,-8%,-91*,?,16µM*,-43%
CCOc1ccc(CCNC(=O)Cn2nc(C)n3c(cc4occc43)c2=O)cc1OCC,-23%,.,.,.,-28%,.
CCCCN1C2=NC(c3ccccc3)CN2c2ccccc21 (stereo unspecified),?,.,-27,.,26µM*,.
Cc1ccc(S(=O)(=O)N2CCCCC2)cc1NC(=O)c1ccc2c(=O)n3c(nc2c1)CCCCC3,.,-2%,.,12µM*,.,41%
Fc1ccc(CN2CCN3CCCC3C2C2CCCCC2)cc1F (stereo unspecified),23µM*,0%,-29,-13%,18µM*,-13%
Cc1ccc(OCC(=O)NCCc2nc3ccccc3[nH]2)c(C)c1,?,-6%,-2,3%,-25%,1%
Cc1cc(C)cc(NC(=O)c2sc3nc[nH]c(=O)c3c2C)c1,-15%,.,.,.,-23%,.
